High-throughput results from PubChem.
ST2 IL33 inh: inhibitors of human ST2 (IL1RL1) binding to IL-33, primary screen, biochemical, AlphaLISA. AlphaLISA ST2-Fc/biotin-IL-33 interaction, 1 h. inhibition, % for hits at 17 µM. hit rate 2.3% among 78,000. AID 1259354, 2018. Interleukin-1 receptor-like 1 (Homo sapiens), Q01638; in the data active means inhibition above about 30%
Target sequence (Q01638 whole entry, looked up): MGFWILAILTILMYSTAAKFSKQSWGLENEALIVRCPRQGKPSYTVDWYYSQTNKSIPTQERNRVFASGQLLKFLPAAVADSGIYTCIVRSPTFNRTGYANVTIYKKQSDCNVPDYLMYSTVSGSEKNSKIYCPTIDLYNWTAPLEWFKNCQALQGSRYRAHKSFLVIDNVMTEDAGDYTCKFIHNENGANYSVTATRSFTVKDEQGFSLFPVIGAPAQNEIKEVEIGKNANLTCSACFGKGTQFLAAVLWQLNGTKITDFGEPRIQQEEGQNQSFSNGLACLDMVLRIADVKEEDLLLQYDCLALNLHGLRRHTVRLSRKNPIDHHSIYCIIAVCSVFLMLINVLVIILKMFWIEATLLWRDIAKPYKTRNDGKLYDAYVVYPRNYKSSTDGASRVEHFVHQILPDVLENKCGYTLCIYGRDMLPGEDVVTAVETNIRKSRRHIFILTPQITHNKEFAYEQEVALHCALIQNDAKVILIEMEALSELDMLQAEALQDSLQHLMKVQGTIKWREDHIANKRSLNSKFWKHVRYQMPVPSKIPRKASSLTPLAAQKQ
* = called active by the depositor. Only a selection was taken, and hits are over-represented in it overall.

`O=C1c2ccccc2C(=O)N1CN1CCN(c2ccccc2F)CC1` gave ST2 IL33 inh inactive.
`O=C(NC(c1ccccc1)c1ccccc1)C1COc2ccccc2O1` (stereo not given) gave ST2 IL33 inh inactive.
`CCCCOc1ccc(C2C(C#N)=C(N)Oc3n[nH]c(C)c32)cc1` (stereo not given) gave ST2 IL33 inh inactive.
For CC(C)OC(=O)c1c(NC(=O)CSc2ncccn2)sc2c1CCCC2 the results were ST2 IL33 inh inactive.
For CCN(CC)CCSc1nc(C)cc(C)n1 the results were ST2 IL33 inh inactive.
Cc1ccc(S(=O)(=O)NC2=NCN(c3ccc([N+](=O)[O-])cc3)CN2)cc1 was read as ST2 IL33 inh inactive.
`CN(C)CCN(C)Cc1ccc([N+](=O)[O-])cc1` gave ST2 IL33 inh inactive.
Screening COc1cc(CN2CCN(c3ccccc3F)CC2)cc([N+](=O)[O-])c1O returned ST2 IL33 inh inactive.
`COc1ccccc1Cc1noc(COc2cccc(C)c2C)n1` gave ST2 IL33 inh inactive.
Screening O=C(O)CCC(=O)N1N=C(c2ccccc2)CC1c1ccc(Cl)cc1 (stereo not given) returned ST2 IL33 inh inactive.
Cc1ccc(-n2c(=O)n(Cc3ccccc3)c3c(C(N)=O)nc(-c4cccc(F)c4F)nc32)cc1C was read as ST2 IL33 inh inactive.
CN1C[C@@H](NS(=O)(=O)c2ccc(Cl)cc2)C[C@H]1c1nc(-c2ccccc2)no1 was read as ST2 IL33 inh inactive.
Cc1nc2sc(C(c3ccc(Cl)cc3)N3CCC(C)CC3)c(O)n2n1 (stereo not given) was read as ST2 IL33 inh inactive.
Cc1cc(N(C)C)nc(Nc2ccc(NC(=O)CC3CCCC3)cc2)n1 was read as ST2 IL33 inh inactive.
`COc1ccc(CCNC(=O)C2C3C=CC4(CN(Cc5cccs5)C(=O)C24)O3)cc1OC` (stereo not given) gave ST2 IL33 inh inactive.
`O=C(COc1ccccc1Cl)Nc1ccccc1N1CCOCC1` gave ST2 IL33 inh inactive.
For O=C(Cn1cnc2c(cnn2-c2ccc(Cl)cc2)c1=O)Nc1ccc(F)cc1 the results were ST2 IL33 inh inactive.
For COc1ccccc1C=C1C(=O)OC(C)(c2ccccc2)OC1=O (stereo not given) the results were ST2 IL33 inh inactive.
Screening CCc1ccc(C2=C/C(=C/c3cc(OC)ccc3OC)C(=O)O2)cc1 returned ST2 IL33 inh 38%*.
For COc1ccc(NC(=O)C(C)(C)C)cc1 the results were ST2 IL33 inh inactive.
`Cn1c(=O)c(N)c2c3c(cccc31)C(=O)c1ccccc1-2` gave ST2 IL33 inh 31%*.
`COc1ccc(N(C(=O)C(C)Oc2ccccc2)C2C=CS(=O)(=O)C2)cc1` (stereo not given) gave ST2 IL33 inh inactive.
COc1ccc(CCN2CCC(CN(C)C3CCC3)CC2)cc1 was read as ST2 IL33 inh inactive.
NNc1nnc2c(n1)[nH]c1ccccc12 was read as ST2 IL33 inh 31%*.
For Cc1nn(CCCC(=O)Nc2cccc(Cl)c2C)c(C)c1[N+](=O)[O-] the results were ST2 IL33 inh inactive.
Screening Cn1c(=O)c2c(nc(Br)n2C/C=N\O)n(C)c1=O returned ST2 IL33 inh inactive.
For CCCCOc1ccc(/C=c2\sc3nc(=O)c(C)nn3c2=O)cc1 the results were ST2 IL33 inh inactive.
CCOC(=O)c1nn(CCc2ccc(OC)cc2)c2c1CN(C(=O)c1cc(C)nc(C)n1)CC2 was read as ST2 IL33 inh 30%*.
Screening O=c1c2ccccc2nc(/C=C/c2ccccc2)n1Cc1ccccc1 returned ST2 IL33 inh inactive.
For COc1ccc(O)c(C2Nc3ccccc3NC3=C2C(=O)CC(C)(C)C3)c1 (stereo not given) the results were ST2 IL33 inh inactive.
COc1ccc(C2=NN(CN3C(=O)C(=O)c4ccccc43)C(c3ccc(C)cc3)C2)cc1 (stereo not given) was read as ST2 IL33 inh 43%*.
Screening COc1cc(-c2ncnn2-c2ccc(Cl)cc2)cc(OC)c1OC returned ST2 IL33 inh inactive.
For COc1ccc(Nc2cc(C)nc(N3CCN(S(=O)(=O)c4ccc(OC)cc4)CC3)n2)cc1 the results were ST2 IL33 inh inactive.
Screening CCOc1ccc(NC2=CC(=NS(=O)(=O)c3ccccc3)c3ccccc3C2=O)cc1 returned ST2 IL33 inh 77%*.
Screening Cc1ccc(C(=O)Nc2ccccc2C(=O)O)cc1 returned ST2 IL33 inh inactive.
`O=C(c1cnc2n(c1=O)CCS2)N(Cc1ccccc1)c1ccccc1` gave ST2 IL33 inh inactive.
`COc1ccccc1Oc1ncccc1CNCc1ccccc1Cl` gave ST2 IL33 inh inactive.
`COc1ccc(N2CC(C(=O)Nc3ccccc3I)CC2=O)cc1` (stereo not given) gave ST2 IL33 inh inactive.
COCCN(CCOC)CC[C@@H]1CC[C@H](O)[C@@H](C(=O)Nc2ccccc2)O1 was read as ST2 IL33 inh 38%*.
CC(=O)Nc1cc(C)c2c(=O)oc3ccccc3c2n1 was read as ST2 IL33 inh inactive.
Screening Cc1ccc(-n2c(N)c(C#N)c3nc4ccccc4nc32)cc1Cl returned ST2 IL33 inh inactive.
N#Cc1c(N)nc2c(c1-c1cccs1)CCCCCC2 was read as ST2 IL33 inh inactive.
Screening COc1ccc2nc(Nc3ccc(F)cc3)sc2c1 returned ST2 IL33 inh inactive.
`O=C(CSc1ncnc2nc[nH]c12)c1cccc([N+](=O)[O-])c1` gave ST2 IL33 inh inactive.
`C#C[C@](O)(c1ccc(OC)c(OC)c1)c1ccc(OC)cc1OC` gave ST2 IL33 inh inactive.
CN(CCc1ccccc1)[C@@H]1[C@H](O)[C@H](CO)O[C@@H]1CNC(=O)c1ccc(C(F)(F)F)cc1 was read as ST2 IL33 inh inactive.
CCN(CC)C(=O)[C@@H](C)C1CC[C@@]2(C)CC[C@H](NC(=O)c3ccncc3)[C@@H](C)[C@@H]2[C@H]1O (stereo not given in full) was read as ST2 IL33 inh 49%*.
`Cc1ccc(CCC(=O)N2CCC(CO)(Cc3ccccc3)CC2)cc1` gave ST2 IL33 inh inactive.
Screening CCOC(=O)C(C)(C)Sc1nc2c(c(=O)n1-c1ccc(Br)cc1)SCC2 returned ST2 IL33 inh inactive.
For COc1ccc(OC)c(C2CCN(c3cc(OC)ncn3)C2)c1 (stereo not given) the results were ST2 IL33 inh inactive.
For N#C/C(=C\c1cccs1)c1nc(-c2ccc(Cl)cc2)cs1 the results were ST2 IL33 inh 46%*.
`Cc1ccc(C(=O)Nc2ccc(N3CCCC3)cc2)cc1Cl` gave ST2 IL33 inh 53%*.
For CC(C)Cc1cc(C(=O)N2CCCC3(CCNCC3)CC2)nc(=O)[nH]1 the results were ST2 IL33 inh inactive.
CC(C)c1nccc(CN(C)Cc2ncc[nH]2)n1 was read as ST2 IL33 inh inactive.
For COc1cccc(NC(=O)c2ccc(=O)n(Cc3ccc(F)cc3)c2)c1 the results were ST2 IL33 inh inactive.
`COc1cc(CN2CCN(c3ccccc3OC)CC2)c([N+](=O)[O-])cc1OC` gave ST2 IL33 inh inactive.
For CCCOCCOC(=O)C1=C(C)NC2=C(C(=O)CC(C)(C)C2)C1c1ccc(O)cc1 (stereo not given) the results were ST2 IL33 inh inactive.
